Records with an inconclusive call do not appear. Active and inactive are the calls of the source. The call rests on the fitted dose curve; in most records, active means well fitted inhibition curve with a large enough effect; inconclusive means small, poorly fitted or top-dose-only effect; inactive means flat fitted curve, though single readings scatter.
What was measured:
Assay in all cases: qHTS profiling for inhibitors of Plasmodium falciparum proliferation (AID 504749); further: nearly all actives have a fitted effect of over 60% in size
Conditions in all cases: P. falciparum in erythrocytes, SYBR Green DNA, 72 h; series mostly up to 28.7 µM
CP325 = system: CP325
Method in brief: (§1)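 SYBR Green fluorescence (ex 485 nm, em 535 nm) reports parasite DNA after 72 h compound exposure of infected red cells at 0.3% parasitemia, 2.5% hematocrit; signal normalized to 0.29 uM artemisinin and vehicle wells.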

CP329 = system: CP329
Method in brief: as §1

CP335 = system: CP335
Method in brief: as §1

DFO2036 = system: DFO2036
Method in brief: as §1

DIV14 = system: DIV14
Method in brief: as §1

DIV17 = system: DIV17
Method in brief: as §1

DIV30 = system: DIV30
Method in brief: as §1

Dd2 = system: Dd2
Method in brief: as §1

ECU = system: ECU
Method in brief: as §1

FAB9 = system: FAB9
Method in brief: as §1

GB4 = system: GB4
Method in brief: as §1

HB3 = system: HB3
Method in brief: as §1

ICS = system: ICS
Method in brief: as §1

JCK = system: JCK
Method in brief: as §1

N140 = system: N140
Method in brief: as §1

P93_24 = system: P93_24
Method in brief: as §1

P94_40 = system: P94_40
Method in brief: as §1

PAD = system: PAD
Method in brief: as §1

PC15 = system: PC15
Method in brief: as §1

PC26 = system: PC26
Method in brief: as §1

Measured: Potency
Potency means the concentration at half of the fitted maximal effect.

O=C(CN1CCNCC1)NC1CCCCC1
inactive: all assays above

CCOC(=O)[C@H](CCc1ccccc1)N[C@@H](C)C(=O)N1CCC[C@H]1C(=O)O
inactive: all assays above

OCc1ccc(Cl)cc1Cl
inactive: all assays above

CCN(CC)S(=O)(=O)c1ccc(C(=O)O)cc1
inactive: all assays above

Cc1c(C(=O)NCCO)[n+](=O)c2ccccc2n1[O-]
inactive: all assays above

Cn1c(=O)c2c(ncn2CCO)n(C)c1=O
inactive: all assays above

CCCOC(=O)c1ccc(N)cc1
inactive: all assays above

CC(=O)Nc1ccc(C(=O)O)cc1
inactive: all assays above

O=C(O)Cc1ccc(CCNS(=O)(=O)c2ccc(Cl)cc2)cc1
inactive: all assays above

C=CCNC(N)=S
inactive: all assays above

O=C(O)c1ccccc1OP(=O)(O)O
inactive: all assays above

CCCCCCCCCCCCCCCCC(C(=O)O)C(O)(CC(=O)O)C(=O)O (stereo unspecified)
inactive: all assays above

O=C(O)CCCc1ccccc1
inactive: all assays above

COc1ccccc1OC(=O)Oc1ccccc1OC
inactive: all assays above

CN1CCN(C(=O)C2CCCCC2)CC1
inactive: all assays above

NS(=O)(=O)c1cc(-c2nn[nH]n2)c(NCc2cccs2)cc1Cl
inactive: all assays above

O=C(Cn1ccnc1[N+](=O)[O-])NCCO
inactive: all assays above

COc1ccc2cc(CCC(C)=O)ccc2c1
inactive: all assays above

COc1ccc(O)cc1
inactive: all assays above

O=C1c2ccccc2S(=O)(=O)N1CCCCN1CCN(c2ncccn2)CC1
not listed: DIV17
inactive: all other assays above

CNc1c2c(nn1C)CCCC2
not listed: DIV14
inactive: all other assays above

NC(=O)CC[C@@H](N)C(=O)O
not listed: P93_24
inactive: all other assays above

CCN(CC)CCOC(=O)C(c1ccccc1)c1ccccc1
not listed: Dd2 | GB4 | ICS
inactive: all other assays above

COc1ccc(C(=O)NCc2ccc(OCCN(C)C)cc2)cc1OC
not listed: DIV17
inactive: all other assays above

COc1ccc(Cc2cnc(N)nc2N)cc1OC
active: ECU 3.98 µM | FAB9 7.94 µM | GB4 2.39 µM
not listed: HB3
inactive: all other assays above

CC[N+](C)(CC)CCOC(=O)C1c2ccccc2Oc2ccccc21
not listed: DIV14
inactive: all other assays above

CC(=O)Oc1cccc(O)c1
not listed: P93_24
inactive: all other assays above

Nc1ncnc2c1ncn2[C@@H]1O[C@H](COP(=O)(O)O)[C@@H](O)[C@H]1O
not listed: ICS
inactive: all other assays above

Nc1ccc(C(=O)Oc2ccccc2)c(O)c1
not listed: DIV14
inactive: all other assays above

Cc1c(I)c(=O)n(-c2ccccc2)n1C
inactive: all assays above

COc1ccccc1Oc1c(NS(=O)(=O)c2ccc(C(C)(C)C)cc2)nc(-c2ncccn2)nc1OCCO
not listed: ICS
inactive: all other assays above

COC(=O)c1cccnc1
not listed: P93_24
inactive: all other assays above

COc1cc(O)cc(O)c1
not listed: DIV17
inactive: all other assays above

CC(=O)N[C@@H](Cc1ccc(O)cc1)C(=O)O
not listed: DIV30
inactive: all other assays above

CN(C/C=C/C#CC(C)(C)C)Cc1cccc2ccccc12
not listed: ICS | P94_40
inactive: all other assays above

CC(C)CCOC(=O)c1ccc(N(C)C)cc1
not listed: N140
inactive: all other assays above
